Laboratory results published in PubChem BioAssay (NCATS).
Results filed as inconclusive are left out. Activity calls are given as the source filed them. The call rests on the fitted dose curve; in most records, active means well fitted inhibition curve with a large enough effect; inconclusive means small, poorly fitted or top-dose-only effect; inactive means flat fitted curve, though single readings scatter.

Assays:
[1] = qHTS profiling for inhibitors of Plasmodium falciparum proliferation (AID 504749); further: nearly all actives have a fitted effect of over 60% in size;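 on activity, negative = inhibition: 0% = DMSO vehicle and full inhibition = artemisinin control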; conditions: P. falciparum in erythrocytes, SYBR Green DNA, 72 h, at 28.7 µM (top of the series)
How it was run: (§1)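 Three-day growth assay of blood-stage parasites in erythrocytes (0.3% parasitemia, 2.5% hematocrit) at 37 C, 5% CO2, quantified by SYBR Green DNA staining after overnight detergent lysis.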

3D7 = test: as above; conditions: P. falciparum in erythrocytes, SYBR Green DNA, 72 h; series mostly up to 28.7 µM
How it was run: as §1

7G8 = test: as above; conditions: P. falciparum in erythrocytes, SYBR Green DNA, 72 h; series mostly up to 28.7 µM
How it was run: as §1

AA1029 = test: as above; conditions: P. falciparum in erythrocytes, SYBR Green DNA, 72 h; series mostly up to 28.7 µM
How it was run: as §1

AS120 = test: as above; conditions: P. falciparum in erythrocytes, SYBR Green DNA, 72 h; series mostly up to 28.7 µM
How it was run: as §1

ATS189 = test: as above; conditions: P. falciparum in erythrocytes, SYBR Green DNA, 72 h; series mostly up to 28.7 µM
How it was run: as §1

ATS95 = test: as above; conditions: P. falciparum in erythrocytes, SYBR Green DNA, 72 h; series mostly up to 28.7 µM
How it was run: as §1

C2A = test: as above; conditions: P. falciparum in erythrocytes, SYBR Green DNA, 72 h; series mostly up to 28.7 µM
How it was run: as §1

CP185 = test: as above; conditions: P. falciparum in erythrocytes, SYBR Green DNA, 72 h; series mostly up to 28.7 µM
How it was run: as §1

CP191 = test: as above; conditions: P. falciparum in erythrocytes, SYBR Green DNA, 72 h; series mostly up to 28.7 µM
How it was run: as §1

CP192 = test: as above; conditions: P. falciparum in erythrocytes, SYBR Green DNA, 72 h; series mostly up to 28.7 µM
How it was run: as §1

CP194 = test: as above; conditions: P. falciparum in erythrocytes, SYBR Green DNA, 72 h; series mostly up to 28.7 µM
How it was run: as §1

CP201 = test: as above; conditions: P. falciparum in erythrocytes, SYBR Green DNA, 72 h; series mostly up to 28.7 µM
How it was run: as §1

CP203 = test: as above; conditions: P. falciparum in erythrocytes, SYBR Green DNA, 72 h; series mostly up to 28.7 µM
How it was run: as §1

CP211 = test: as above; conditions: P. falciparum in erythrocytes, SYBR Green DNA, 72 h; series mostly up to 28.7 µM
How it was run: as §1

CP215 = test: as above; conditions: P. falciparum in erythrocytes, SYBR Green DNA, 72 h; series mostly up to 28.7 µM
How it was run: as §1

CP217 = test: as above; conditions: P. falciparum in erythrocytes, SYBR Green DNA, 72 h; series mostly up to 28.7 µM
How it was run: as §1

CP237 = test: as above; conditions: P. falciparum in erythrocytes, SYBR Green DNA, 72 h; series mostly up to 28.7 µM
How it was run: as §1

CP238 = test: as above; conditions: P. falciparum in erythrocytes, SYBR Green DNA, 72 h; series mostly up to 28.7 µM
How it was run: as §1

CP247 = test: as above; conditions: P. falciparum in erythrocytes, SYBR Green DNA, 72 h; series mostly up to 28.7 µM
How it was run: as §1
Potency means the concentration at half of the fitted maximal effect.

C=CCN1CCCC1CNC(=O)c1cc(S(N)(=O)=O)cc(OC)c1OC (stereo unspecified)
inactive: activity, negative = inhibition ([1]; parasite line A) -0.688% | activity, negative = inhibition ([1]; parasite line B) 8.33% | Potency (3D7) | Potency (7G8) | Potency (AA1029) | Potency (AS120) | Potency (ATS189) | Potency (ATS95) | Potency (C2A) | Potency (CP185) | Potency (CP191) | Potency (CP192) | Potency (CP194) | Potency (CP201) | Potency (CP203) | Potency (CP211) | Potency (CP215) | Potency (CP217) | Potency (CP237) | Potency (CP238) | Potency (CP247)

CCN(CC)C(=S)S
inactive: activity, negative = inhibition ([1]; parasite line A) -22.3% | activity, negative = inhibition ([1]; parasite line B) -18.1% | Potency (3D7) | Potency (7G8) | Potency (AA1029) | Potency (AS120) | Potency (ATS189) | Potency (ATS95) | Potency (C2A) | Potency (CP185) | Potency (CP191) | Potency (CP192) | Potency (CP194) | Potency (CP201) | Potency (CP203) | Potency (CP211) | Potency (CP215) | Potency (CP217) | Potency (CP237) | Potency (CP238) | Potency (CP247)

O=C(O)c1ccc(NC(=O)[C@H](Cc2ccc(O)cc2)NC(=O)c2ccccc2)cc1
inactive: activity, negative = inhibition ([1]; parasite line A) 3.76% | activity, negative = inhibition ([1]; parasite line B) 5.17% | Potency (3D7) | Potency (7G8) | Potency (AA1029) | Potency (AS120) | Potency (ATS189) | Potency (ATS95) | Potency (C2A) | Potency (CP185) | Potency (CP191) | Potency (CP192) | Potency (CP194) | Potency (CP201) | Potency (CP203) | Potency (CP211) | Potency (CP215) | Potency (CP217) | Potency (CP237) | Potency (CP238) | Potency (CP247)

[O]=[Bi][O]C(=O)[O][Bi]=[O]
active: Potency (7G8) 10 µM
inactive: activity, negative = inhibition ([1]; parasite line A) 3.84% | activity, negative = inhibition ([1]; parasite line B) -1.66% | Potency (3D7) | Potency (AA1029) | Potency (AS120) | Potency (ATS189) | Potency (ATS95) | Potency (C2A) | Potency (CP185) | Potency (CP191) | Potency (CP192) | Potency (CP194) | Potency (CP201) | Potency (CP203) | Potency (CP211) | Potency (CP215) | Potency (CP217) | Potency (CP237) | Potency (CP238) | Potency (CP247)

O=[n+]1ccn([O-])c2ccccc21
inactive: activity, negative = inhibition ([1]; parasite line A) 14.9% | activity, negative = inhibition ([1]; parasite line B) 3.55% | Potency (3D7) | Potency (7G8) | Potency (AA1029) | Potency (AS120) | Potency (ATS189) | Potency (ATS95) | Potency (C2A) | Potency (CP185) | Potency (CP191) | Potency (CP192) | Potency (CP194) | Potency (CP201) | Potency (CP203) | Potency (CP211) | Potency (CP215) | Potency (CP217) | Potency (CP237) | Potency (CP238) | Potency (CP247)

CC1=C(/C=C/C(C)=C/C=C/C(C)=C/C(=O)Oc2c(C)c(C)c3c(c2C)CC[C@@](C)(CCC[C@H](C)CCC[C@H](C)CCCC(C)C)O3)C(C)(C)CCC1
inactive: activity, negative = inhibition ([1]; parasite line A) 5.64% | activity, negative = inhibition ([1]; parasite line B) 7.26% | Potency (3D7) | Potency (7G8) | Potency (AA1029) | Potency (AS120) | Potency (ATS189) | Potency (ATS95) | Potency (C2A) | Potency (CP185) | Potency (CP191) | Potency (CP192) | Potency (CP194) | Potency (CP201) | Potency (CP203) | Potency (CP211) | Potency (CP215) | Potency (CP217) | Potency (CP237) | Potency (CP238) | Potency (CP247)
